The record followed here is PubChem BioAssay AID1851 (National Center for Advancing Translational Sciences (NCATS), 2009).

Values joined by “and” are separate entries in the source; they are usually repeats but may differ in a detail not shown here. Equal values may be shown once. The whole screen tested about 16,000 compounds, of which about 5,800 (36%) were called active. About 23% were inconclusive and are not listed. The call rests on the fitted dose curve; in most records, active means well fitted curve in the direction sought with a large enough effect; inconclusive means small, poorly fitted or top-dose-only effect, or effect the other way; inactive means no such curve, though single readings can be large or run the other way. Some of the results follow. The source holds several records for some structures; these can differ, active in one and inactive in another.
On the % scale 0 is the no-effect control and ±100 the full control effect.

Sequence of Cytochrome P450 2C19 (Homo sapiens) (P33261 whole entry, looked up): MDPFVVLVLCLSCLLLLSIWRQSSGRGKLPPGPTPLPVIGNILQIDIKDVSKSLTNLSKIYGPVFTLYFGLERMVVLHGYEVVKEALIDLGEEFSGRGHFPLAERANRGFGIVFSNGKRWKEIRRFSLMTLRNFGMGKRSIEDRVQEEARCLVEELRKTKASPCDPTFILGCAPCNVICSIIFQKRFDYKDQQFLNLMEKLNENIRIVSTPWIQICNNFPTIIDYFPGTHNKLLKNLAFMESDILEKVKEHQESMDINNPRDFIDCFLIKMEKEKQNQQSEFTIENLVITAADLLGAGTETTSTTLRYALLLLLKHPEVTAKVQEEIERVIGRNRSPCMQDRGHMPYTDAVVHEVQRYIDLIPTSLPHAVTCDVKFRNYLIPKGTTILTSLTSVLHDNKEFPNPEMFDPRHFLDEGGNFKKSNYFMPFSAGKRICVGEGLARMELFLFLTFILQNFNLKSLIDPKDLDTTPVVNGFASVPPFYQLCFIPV

The test deals with Cytochrome P450 2C19 (Homo sapiens) (UniProt P33261). Briefly: Cytochrome panel assay with activity outcomes. As to conditions: recombinant CYP, pro-luciferin dealkylation, luminescence, p450-cyp2c19; series mostly up to 57.1 µM. The method, then:
The P450 gene superfamily is involved in the metabolism and clearance of xenobiotics. This assay used various human CYP P450 isozymes to measure the dealkylation of various pro-luciferin substrates to luciferin. The luciferin is then measured by luminescence after the addition of a luciferase detection reagent. Pro-luciferin substrate concentration in the assay was equal to its KM for its CYP P450 isozyme. Inhibitors and some substrates limit the production of luciferin, and decrease measured luminescence.
NCGC Assay Protocol Summary:
1, Reagent, 2 uL, Isozyme and Pro-Luciferin
2, Library compounds, 23 nl, 40 uM to 0.24 nM dilution series
3, Controls, 23 nl, Isozyme specific inhibitor
4, Reagent, 2 uL, NADPH regeneration solution
5, Incubation time, 60 min, Isozyme specific temperature
6, Reagent, 4ul, Detection reagent
7, Incubation time, 20 min, Isozyme specific temperature
8, Detection, 1 sec, ViewLux luminescent read
The luciferase-based P450-GloTM Screening Systems were obtained from Promega (Madison, WI) for CYP 1A2 (V9770), CYP 2C9 (V9790), CYP2 C19 (V9880), CYP 2D6 (V9890), and CYP 3A4 Luciferin-PPXE (V9910) and were adapted for 1,536-well microplates and an automated protocol. The control compounds furafylline for 1A2 (F124), sulfaphenazole for CYP 2C9 (S0758), ketoconazole for CYP 2C19 (K1003), quinidine for 2D6 (Q3625), and ketoconazole for 3A4 (K1003) were purchased from Sigma Aldrich (St. Louis, MO). Recombinant P450 enzymes were obtained from baculovirus constructs expressed in insect cells (BD/Gentest).
Medium-binding white solid Kalypsys plates used. Mixtures kept on ice. 1A2: 10 nM 1A2, 100 uM Luc-ME, 100 mM KPO4; 2C9: 10 nM 2C9, 100 uM Luc-H, 25 mM KPO4; 2C19: 5 nM 2C19, 10 uM Luc-H EGE, 50 mM KPO4; 2D6: 5 nM 2D6, 30 uM Luc-ME EGE, 100 mM KPO4; 3A4: 10 nM, 25 uM Luc-PPXE. All amounts are reflected in their final concentration, working concentration is 2x.
NADPH regeneration solution: 1.3 mM NADP+, 3.3 mM glucose-6-phosphate, 3.3 mM MgCl2, 0.4 U/mL glucose-6-phosphate dehydrogenase for all isozymes, 200 mM KPO4 for 3A4. Mixture prepared at RT but kept on ice during automated run.
RT incubation in auxilliary plate hotel for 1A2, 2D6, and 3A4; 37C for 2C9 and 2C19.
Keywords: P450, CYP1A2, CYP2C19, CYP2C9, CYP2D6, CYP3A4, Luciferase, MLSMR, MLSCN, NIH Roadmap, qHTS, NCGC
A word on the AC50: it is the midpoint of the concentration-response curve, whichever way the signal moves. As to `O=P(Nc1ccccc1)(Nc1ccccc1)Oc1cccc(Cl)c1`, the AC50 is 5010 nM (active). For `Cc1ccc(OP(=O)(Oc2ccc(C)cc2)N2C=Cc3ccccc3[C@H]2C#N)cc1`, the AC50 is 2510 nM (active). Still for that read-out and setting: as for `NN=C(N)N`, the entry is “inactive”. Still for that read-out and setting: next, `NNC(N)=O`: “inactive”; `COc1ccc2c(c1)[C@]13CCCC[C@@H]1[C@H](C2)N(C)CC3`: “inactive”; `CC12CN3CC(C)(CN(C1)C31CCSCC1)C2=O`: “inactive”. Regarding `CCOC(=O)c1ncn2c1CN(C)C(=O)c1cc(F)ccc1-2`, the AC50 is 1580 nM (active). As to `CCCCN1C(=O)C(C2c3ccccc3C(=O)N2Cc2ccccc2)C(=O)NC1=S` (stereo not given), the AC50 was 25100 nM (active). Same read-out and setting: as for `CN1CCN(c2ccc3ccccc3n2)CC1`, the entry is “inactive”; as for `C[C@]12CC[C@H](O)C[C@@H]1CC[C@H]1[C@H]2CC[C@]2(C)[C@H](C(=O)CO)CC[C@@H]12`, “inactive”; as for `C[C@H](N)Cc1c[nH]c2ccc(OCc3cccs3)cc12`, “inactive”.

Regarding `c1csc(CN2CC[C@@]3(CCCNC3)C2)n1`, the AC50 result was “inactive”. Still for that read-out and setting: as for `Clc1cccc(N2CCNCC2)c1`, the entry is “inactive”. For `COc1cc2c(cc1O)C[C@H]1c3c(cc(O)c(OC)c3-2)CCN1C`, the AC50 entry was “inactive”. For the compound `N#Cc1ccc(CN2CCC3(CC2)CCN(C(=O)Oc2ccccc2)CC3)cc1`, the AC50 entry is “inactive”. On to `COC(=O)C1(C)C=C2C(=C(C)C(=O)C2C)CN1` (stereo not given), for which the AC50 result was “inactive”. Same read-out and setting: next, `CC[C@H]1CN2CC[C@@H]1C[C@H]2[C@@H](O)c1ccnc2ccc(OC)cc12`: “inactive”. Still for that read-out and setting: as for `COC(=O)c1cc2c(cn1)[nH]c1ccccc12`, the figure is 3980 nM (active); as for `Cn1cc(C(=O)C(=O)N[C@H]2CN3CCC2CC3)c2ccccc21`, “inactive”.

In the case of `Cc1ccc(NC(=[OH+])c2cc3ccccc3cc2O)c(C)c1.Cc1ccc(NC(=[OH+])c2cc3ccccc3cc2O)c(C)c1.[Ni]`, the AC50 is 2000 nM (active). For `O=c1cccc2n1CC1CNC[C@H]2C1`, the AC50 result was “inactive”. Regarding `Cc1ncsc1CCCl`, the half-maximal activity concentration (AC50) is 7940 nM (active). Turning to `Cn1c(O)c(C(c2ccccn2)c2c(O)n(C)c(=S)n(C)c2=O)c(=O)n(C)c1=S`, the AC50 entry is “inactive”.

As for `S=C(S)N1CCCC1`, the AC50 was 3980 nM (active).

For the compound `C[C@]12CC[C@H](O)C[C@@H]1CC[C@H]1[C@H]2CC[C@]2(C)C(=O)CC[C@@H]12`, the AC50 result was “inactive”. As for `CCCCc1ccc(C(=O)O)nc1`, the AC50 entry is “inactive”. On to `O=C1C2CCN(CC2)C1(CO)CO`, for which the AC50 is 631 nM (active) and the activity, negative = inhibition was -4.59% [at 11.4 µM] (inactive). `CC1=NCCc2c1[nH]c1cc(O)ccc21`: the activity, negative = inhibition is -35.5% [at 25.6 µM] (inactive).

As for `O=c1[nH]c(=O)n([C@H]2C[C@H](O)[C@H](CO)O2)cc1/C=C\Br`, the AC50 entry was “inactive”.

Regarding `O=C(Cn1ncc2ccsc2c1=O)N1CCC2(CC1)OCCO2`, the AC50 was 22400 nM (active).

As to `CN1[C@H]2CC(=O)C[C@@H]1[C@@H](O)C2`, the AC50 result was “inactive”. On the same count and under the same terms, as for `O=c1c2ccccc2c2ccccc2c(=O)n1-c1cc2c3ccccc3ccc2c2ccccc12`, the figure is 158 nM (active).

For `CCC(COC(=O)NC)NC(=O)Oc1ccccc1` (stereo not given), the AC50 entry is “inactive”.

`O=c1ccc2[nH]cc(C3=CCNCC3)c2[nH]1`: the AC50 is 126 nM (active).

On to `N#Cc1ccc(CN2CC[C@@]3(CCCNC3)C2)cc1`, for which the AC50 result is “inactive”.

`C=C(CC1(CNP(=O)(c2ccccc2)c2ccccc2)CC1)c1ccccc1`: the AC50 entry was “inactive”. In the case of `C[C@]1(O)CC[C@H]2[C@@H]3[C@@H](O)CC4=CC(=O)CC[C@@]4(C)[C@H]3CC[C@]21C`, the activity, negative = inhibition is 12.3% [at 11.4 µM] (inactive).

On to `CC(C)CN1CCC2(CC1)CCN(S(C)(=O)=O)CC2`, for which the AC50 result is “inactive”. Regarding `C[N+]1([O-])[C@@H]2CC(OC(=O)[C@@H](CO)c3ccccc3)C[C@@H]1[C@H]1O[C@H]12` (stereo not given in full), the AC50 entry was “inactive”.

On to `CN1C[C@H](C(=O)N[C@@]2(C)O[C@@]3(O)[C@H]4CCCN4C(=O)[C@@H](Cc4ccccc4)N3C2=O)C=C2c3cccc4[nH]cc(c34)C[C@@H]21`, for which the activity, negative = inhibition was 13.1% [at 11.4 µM] (inactive). On to `C[C@H](Br)CN(C[C@H](C)Br)c1ccc2c(c1)Cc1ccccc1-2`, for which the AC50 is 2510 nM (active). As to `C[C@@]12CC(=O)[C@H]3[C@@H](CCC4=CC(=O)CC[C@]43C)[C@H]1CCC2=O`, the AC50 entry was “inactive”.

For the compound `CN1CCC(c2c[nH]c3ccc(O)cc23)CC1`, the AC50 result was “inactive”. For `C[C@H](N)[C@H](O)c1ccc(O)c(O)c1`, the AC50 entry is “inactive”. On the same count and under the same terms, next, `O=C(CCCN1CCC2(CC1)C(=O)NCN2c1ccccc1)c1ccc(F)cc1`: “inactive and 6.31 µM (active)”; `CCCn1c(C)c(C(=O)c2ccc3ccccc3c2)c2ccccc21`: 2000 nM (active); `COc1cc(CN2CCN(C(=O)COc3ccccc3)CC2)cc(OC)c1OC`: “inactive”. The same measure, in the same setting: next, `CNC(=O)OCC[N+](C)(C)C`: “inactive”. `CN(CCC(=O)O)C1=Nc2ccc(Cl)cc2C(c2ccccc2)=[N+]([O-])C1`: the activity, negative = inhibition is -1.35% [at 11.4 µM] (inactive). For `NCC1(CC(=O)O)CCCCC1`, the AC50 entry was “inactive”.

For `Nc1ncnc2c1ncn2[C@@H]1O[C@@H](COP(=O)(O)CP(=O)(O)OP(=O)(O)O)[C@H](O)[C@@H]1O`, the AC50 result was “inactive”. On the same count and under the same terms, as for `Oc1ccc2c3c1O[C@H]1c4oc5ccccc5c4C[C@]4(O)[C@H](C2)N(CC2CC2)CC[C@@]314`, the entry is “inactive”; as for `Oc1ccc2c3c1O[C@H]1c4[nH]c5c(c4C[C@@]4(O)[C@@H](C2)N(CC2CC2)CC[C@]314)C[C@]1(O)[C@H]2Cc3ccc(O)c4c3[C@@]1(CCN2CC1CC1)[C@@H]5O4`, “inactive”; as for `N[C@H](Cn1ccc(=O)[nH]c1=O)C(=O)O`, “inactive”. `C[C@@]12C=CC(=O)C=C1CC[C@@H]1C2=CC[C@]2(C)[C@@H]1CC[C@H]2C(=O)CN1CCN(c2cc(N3CCCC3)nc(N3CCCC3)n2)CC1`: the AC50 result is “inactive”.

On to `C=CCO[C@@H](Cn1ccnc1)c1ccc(Cl)cc1Cl`, for which the AC50 was 10 nM (active).

`CN(C)[C@@H]1C(=O)C(C(N)=O)=C(O)[C@]2(O)C(=O)C3=C(O)c4c(O)cccc4[C@@](C)(O)[C@H]3[C@H](O)[C@@H]12`: the activity, negative = inhibition is -15.8% [at 25.6 µM] (inactive). `CCCCc1nc2ccccc2c(=O)n1-c1ccccc1[N+](=O)[O-]`: the AC50 was 14100 nM (active). Still for that read-out and setting: next, `NC(=O)c1cc(N2CC2)c([N+](=O)[O-])cc1[N+](=O)[O-]`: “inactive”.
